HP1b binding inh – blocks HP1-beta chromodomain binding to methylated histone tails. Potency, µM (highest dose often 114 µM), hits mostly inhibitors. AlphaScreen HP1-beta / biotin-H3K9me3 peptide binding. P83916. hit rate 0.56% among 390,000. AID 540317; further: nearly all actives have a fitted effect of over 70% in size
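HP1-beta protein (50 nM final) preincubated 30 min at room temperature with biotinylated H3(1-18)K9me3 peptide (50 nM) in PBS pH 7.4, 0.01% Tween-20, then compound added for 30 min. AlphaScreen streptavidin donor/nickel chelate acceptor beads (10 ug/mL final), 30 min dark, luminescence read.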
JMJD2A Tudor – blocks the human JMJD2A Tudor domain | Potency, µM (series often up to 114 µM), most hits filed as inhibitors | hit rate 4.4% among 390,000 | AlphaScreen JMJD2A-Tudor / H3K4me3 peptide binding | O75164; further: nearly all actives have a fitted effect of over 50% in size
G9a block – G9a (human) methyltransferase inhibition | Q96KQ7 | G9a H3K9 monomethylation, AlphaScreen, 2 h | Potency, µM (titrated, usually from 102 µM), actives largely listed as inhibitors | hit rate 8.8% among 350,000 | AID 504332; further: nearly all actives have a fitted effect of over 75% in size
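Readings reflect AlphaScreen signal from monomethyl-H3K9 antibody detection. HMT at 20 nM; substrate b-H3K9 500 nM; cofactor SAM 20 uM; 2 h RT reaction; compounds tested as titrations in qHTS with 15 min preincubation.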
GLS inh – glutaminase GLS (human) inhibition | O94925 | GLS enzymatic activity, qHTS titration | Potency, µM (series often up to 45.5 µM), hits mostly inhibitors | hit rate 0.21% among 410,000
Target sequence (O94925 whole entry, looked up): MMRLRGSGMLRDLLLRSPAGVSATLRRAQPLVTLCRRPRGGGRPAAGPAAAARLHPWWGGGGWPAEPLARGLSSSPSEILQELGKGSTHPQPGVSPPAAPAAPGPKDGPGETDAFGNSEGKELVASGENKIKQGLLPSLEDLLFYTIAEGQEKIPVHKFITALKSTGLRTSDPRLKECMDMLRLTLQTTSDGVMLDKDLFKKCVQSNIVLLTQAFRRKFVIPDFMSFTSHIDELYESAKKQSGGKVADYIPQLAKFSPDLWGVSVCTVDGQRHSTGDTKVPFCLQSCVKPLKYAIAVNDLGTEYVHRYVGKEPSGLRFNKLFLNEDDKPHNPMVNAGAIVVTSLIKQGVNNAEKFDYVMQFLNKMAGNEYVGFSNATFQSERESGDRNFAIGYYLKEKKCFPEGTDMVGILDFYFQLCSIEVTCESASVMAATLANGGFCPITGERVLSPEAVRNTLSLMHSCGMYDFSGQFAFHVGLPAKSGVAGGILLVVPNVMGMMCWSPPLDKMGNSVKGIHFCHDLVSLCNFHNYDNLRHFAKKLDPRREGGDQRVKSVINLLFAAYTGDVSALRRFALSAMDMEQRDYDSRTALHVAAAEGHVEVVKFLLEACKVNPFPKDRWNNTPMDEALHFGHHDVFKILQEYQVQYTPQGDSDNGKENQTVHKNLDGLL
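hKGA in 45 mM KH2PO4 (pH 8.2), 0.02% Tween-20 with compound, then 1mM L-Glutamine (stock as added) plus glutamate oxidase/HRP/Amplex red coupling mix. Fluorescence read initially and after 30 min at RT; signal change reflects glutamate formation.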
BAZ2B block – inhibitors of human BAZ2B bromodomain; Potency, µM (doses to about 114 µM), usual class: inhibitors; AID 504333; AlphaScreen BAZ2B-H3K14Ac peptide displacement; hit rate 4.4% among 360,000; further: nearly all actives have a fitted effect of over 60% in size
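BAZ2B (50 nM) with biotin-H3(5-23)K14Ac peptide (50 nM) in PBS pH 7.4, 0.01% Tween-20, preformed 30 min, then compound 30 min at room temperature; top concentration 110uM. AlphaScreen streptavidin donor/nickel chelate acceptor beads (10 ug/mL final), 20 min dark, signal read.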
Each line names hits and unclear results; the compound was inactive in the other large screens; ! = a repeat was not active. Hits are enriched below; roughly 10% of the tested compounds scored in any of these assays. The call rests on the fitted dose curve; in most records, active means well fitted curve in the direction sought with a large enough effect; inconclusive means small, poorly fitted or top-dose-only effect, or another doubt; inactive means no such curve, though single readings can be large; an effect the other way counts as inactive or inconclusive.

COc1ccc(C2Nc3ccccc3C(=O)N2NS(=O)(=O)c2ccccc2)cc1OC (stereo unspecified)	none
CCN(CCO)C1CC(=O)N(c2ccccc2C)C1=O (stereo unspecified)	JMJD2A Tudor 40µM, G9a block 4µM
O=C(Sc1nnc(-c2ccccc2)o1)N1c2ccccc2Sc2ccccc21	JMJD2A Tudor 50µM, G9a block 8.9µM, BAZ2B block inconclusive
O=C(Cc1ccccc1)Nc1nc(=O)c2ccccc2s1	G9a block 25µM
Cc1ccc(/C=C2/C(=O)ON=C2c2ccccc2)o1	HP1b binding inh inconclusive, JMJD2A Tudor 79µM, G9a block 13µM, GLS inh inconclusive, BAZ2B block 28µM
C=CCNc1nc(NC(C)(C)CO)nc(OCC)n1	none
C/C(=N\NC(=O)c1cc(-c2cccs2)nc2ccccc12)c1ccccn1	JMJD2A Tudor 28µM, BAZ2B block 5.6µM
CS(=O)(=O)Nc1nc2n(n1)C(c1ccccc1)C=C(c1ccc(Br)cc1)N2 (stereo unspecified)	G9a block inconclusive
COCC(C)n1c(SCC(=O)Nc2oc(C)c3c(C)n[nH]c(=O)c23)nc2ccccc2c1=O (stereo unspecified)	none (no result: G9a block)
O=C(O)c1cc(-c2ccccc2)c(N2CCOCC2)s1	G9a block 79.4µM
CC(C)Oc1cccc(C(=O)NC2=NCCS2)c1	BAZ2B block inconclusive
CCOC(=O)c1c(C)oc2cc(Br)c(O)c(Br)c12	G9a block 6.3µM
COc1ccc(C=NNC(=O)c2cc(C)oc2C)cc1O	none (no result: G9a block, BAZ2B block)
O=C1CCN(C(=S)NCc2ccccc2)CC1	none (no result: BAZ2B block)
COCCCNC(=S)N/N=C/c1ccccc1O	JMJD2A Tudor 56µM, BAZ2B block 10µM (no result: G9a block)
COc1ccc(-c2oc3ccc(N4CCOCC4)cc3c2/C=C/c2ccc(OC)c(OC)c2)cc1	G9a block 50µM, BAZ2B block inconclusive
COc1cccc(OC)c1OCCN1CCCC1	none (no result: G9a block)
Cc1ccc(Nc2ccc(S(=O)(=O)N3CCOCC3)cc2[N+](=O)[O-])cc1C	HP1b binding inh inconclusive, JMJD2A Tudor inconclusive, G9a block inconclusive, BAZ2B block 11µM
O=S(=O)(Nc1cccc(CCc2ccccn2)c1)c1ccc2ccccc2c1	none
CC(=O)Nc1ccc(S(=O)(=O)c2cc(O)ccc2O)cc1	HP1b binding inh inconclusive, G9a block 13µM
COc1ccc(/C([O-])=C(/C(=S)Nc2ccc(C)c(C)c2)n2c[n+](C)c3ccccc32)cc1OC	G9a block 44.7µM
Cc1ccc(S(=O)(=O)N2CCN(C(=O)CC(C)(C)C)CC2)cc1	none
CCN(CCCNC(=O)CC1Oc2ccc(C)cc2NC1=O)Cc1ccccc1 (stereo unspecified)	G9a block 50µM
CN(CC(=O)Nc1ccccc1Br)C(=O)c1cccc([N+](=O)[O-])c1	none
Cc1ccc(Cn2c(=O)n(Cc3ccccc3)c(=O)c3oc4ccccc4c32)cc1	none
Cc1ccc2ncccc2c1	none
COc1ccc(-c2ccc(CCC(=O)O)n2-c2cc(Cl)ccc2O)cc1	G9a block inconclusive, BAZ2B block inconclusive
CN(CC(=O)Nc1ccc(F)cc1)CC(=O)N1CCc2ccccc21	G9a block 56µM
C#CCOc1c(Br)cc(/C=N/O)cc1OCC	none
CC1(C)CC(=O)C2=C(C1)NC(=S)C(C#N)C21CCCCC1 (stereo unspecified)	HP1b binding inh inconclusive, JMJD2A Tudor 7.9µM, G9a block 0.5µM, BAZ2B block inconclusive
Cc1nn(S(=O)(=O)c2ccc(F)cc2)c(C)c1S(=O)(=O)N1CCOCC1	G9a block 35.5µM, BAZ2B block inconclusive
Cc1cc2ncc(S(C)(=O)=O)c(N)n2n1	JMJD2A Tudor 13µM
CCCc1nc2ccccc2c(=O)n1/N=C/c1ccccc1O	none
CCCNC(=O)c1ccc(N2CCC3(CC2)CC(c2cccc(Br)c2)=NO3)c([N+](=O)[O-])c1	G9a block 79µM, BAZ2B block inconclusive
COc1cccc(OCCn2ccnc2)c1	G9a block inconclusive
Cc1ccc(S(=O)(=O)Nc2ccc(S(=O)(=O)N3CCOCC3)cc2)cc1[N+](=O)[O-]	none
CC(C)C[C@@H](CNCC(=O)[C@H](CC(C)C)NC(=O)c1[nH]cnc1C(=O)N[C@@H](C)CN)NC(=O)c1nc[nH]c1C(=O)N[C@@H](C)C(=O)O	none (no result: G9a block, BAZ2B block)
N#CC(C#N)=C1C=CC=CN1/C(=C\c1ccco1)C(=O)c1ccccc1	G9a block 17.8µM
COCCn1c(C)c(C)c2c(NCCc3ccccc3)ncnc21	HP1b binding inh inconclusive, JMJD2A Tudor 18µM, G9a block 28µM, BAZ2B block 28µM
CN1/C(=C/c2cccc[n+]2CCO)Sc2ccccc21	JMJD2A Tudor inconclusive, G9a block 45µM, BAZ2B block 56µM
Cc1nc2c(C(=O)NCc3ccccc3)cnn2c(C)c1Cc1ccc(F)cc1	JMJD2A Tudor inconclusive, GLS inh 13µM
CN(C)c1ccc(CN(C)C2CCCCC2)cc1	G9a block 50µM, BAZ2B block inconclusive
Fc1ccccc1-n1[nH]nnc1=S	HP1b binding inh inconclusive, JMJD2A Tudor inconclusive, G9a block 7.94µM, BAZ2B block inconclusive
COc1ccccc1NS(=O)(=O)c1cc(N)ccc1N1CCOCC1	HP1b binding inh inconclusive (no result: G9a block, BAZ2B block)
COc1cc2c3cc1OCc1c(O)c(OC)cc4c1C(Cc1ccc(cc1)Oc1cc(ccc1O)CC3N(C)CC2)N(C)CC4 (stereo unspecified)	none (no result: G9a block, GLS inh, BAZ2B block)
C=CCOc1cccc(C(=O)/C=C2/C(=O)Nc3ccccc32)c1	JMJD2A Tudor inconclusive, G9a block inconclusive, BAZ2B block inconclusive
CC(=O)Nc1cc(=O)c2cccnc2[nH]1	JMJD2A Tudor 50.1µM, GLS inh 15.8µM (no result: G9a block, BAZ2B block)
Cc1[nH]c2c(ccc3cccnc32)c1C	HP1b binding inh inconclusive, JMJD2A Tudor 45µM, BAZ2B block 35µM
O=C(CSc1ccc(-c2ccccn2)nn1)N1CCCC1	JMJD2A Tudor 3.2µM, G9a block 3.5µM, GLS inh inconclusive, BAZ2B block 7.1µM
Cc1cc(C)cc(C(=O)NCC(=O)OCC(=O)N2c3ccccc3NC(=O)C2(C)C)c1	BAZ2B block 44.7µM
O=C1C(=O)N(Cc2cccnc2)C(c2ccccn2)/C1=C(/O)c1ccccc1 (stereo unspecified)	JMJD2A Tudor inconclusive, G9a block inconclusive, BAZ2B block inconclusive
O=C(Nc1cc(C(F)(F)F)ccc1Cl)C(NCc1ccccc1)c1ccccc1 (stereo unspecified)	none
CCOc1ccccc1NC(=O)Cn1c(=O)n(CCCCC(=O)NCCCOC)c(=O)c2ccccc21	BAZ2B block 79µM
CC(=O)c1ccccc1OCC(O)CNC1CCCC1 (stereo unspecified)	none (no result: G9a block)
Cc1ccccc1-c1nc(CN2CCN(C(=O)c3ccco3)CC2)c(C)o1	G9a block 50.1µM
CN1CCN(C(c2ccc(Br)cc2)c2cc(Cl)c3cccnc3c2O)CC1 (stereo unspecified)	HP1b binding inh inconclusive, JMJD2A Tudor 50µM, G9a block 7.9µM, GLS inh inconclusive, BAZ2B block 45µM
